Laboratory results taken from the OligoGym collection.

Target: MPHOSPH9
Assay: pooled miR-30 sensor sort-seq; sequence = guide strand
Details: shRNA
Note: reference of the scale not given here.

Sequence	sensor-assay potency score (higher = more potent)
TTTATCAACAAGCTTGTTGATG	-0.498
TATTTGTTTAGAAACAAGCTGC	0.128
TTGAGCTTCTTTATCATCTGAG	0.656
TTAAAGACACATGACACTCTTC	0.499
TTACAATGTAGAACAAGTCTAT	0.128
TTGTTTAGAAACAAGCTGCTTC	0.601
TTTGGTGACACATCTGTGGAAG	-0.32
TTGCTTGTGAAAATGAGTCTAT	-0.111
TTCATCTACAGTGTTGACCGAG	0.377
TAGATCTTGAACCTCCATCTTC	-0.263
TTGTTGATGAACTTCCAGGTGA	-0.421
TAACGTAGGATCTAGAGTCAGG	-0.553

Target: MPST
Assay: as above
Details: shRNA

Sequence	sensor-assay potency score (higher = more potent)
TTCTCCTGGAACAGATGGCGGA	-0.871
TCGTAGATCACGACGTGGGTGG	-0.279
TACCACTCCACCCAGGAGCCAT	-1.23
TGAGTGAAGAAACACTCTCTTG	-1.53
TCGTAGGTCTTGATGAAGGCGG	-0.615
TAGGTCTTGATGAAGGCGGGGT	0.122
TTGATGTCCTCGTAGGTCTTGA	-0.443
TTAGACAGGTCCACTTTCTTCT	0.441
TGAAGAAACACTCTCTTGGTGA	-0.0211
TTCTCCTTGATGTCCTCGTAGG	-1.08
TCGATGTCGAAGAAAGCGGCGC	-0.934
TTGAGTGAAGAAACACTCTCTT	0.653

Target: MPZL1
Assay: as above
Details: shRNA

Sequence	sensor-assay potency score (higher = more potent)
TTGACATCACAGATATAGGTGC	0.0652
TTTTCTACGACATAGAGCCTAA	-0.79
TTTGACATCACAGATATAGGTG	0.376
TAACTGTGCATATATGACTGGG	-0.763
TTTCTATGTTGATTGATGCATC	-0.949
TATTTATACATATCCTTTGTAC	-0.807
TACACCACAGACTCTGACTTGT	0.413
TTTTCTATGTTGATTGATGCAT	-0.358
TTGTGTACCATTTGCCACGAAG	-1.44
TATTCTCTTAATTCTTTCGGAT	-0.74
ATATTTTCTATGTTGATTGATG	-0.933
TTTTTCTACGACATAGAGCCTA	-0.173
